hcDAF-12 act – H. contortus DAF-12 nuclear receptor activators, primary screen, cell-based, luminescence, HEK293, lit1-tk-luc reporter. HEK293 hcDAF-12 lit1-tk-luc reporter; 0% DMSO, 100% Δ7-dafachronic acid. activation, % at 6.8 µM. 1.4% of 370,000 active. AID 652067, 2013;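 active means activation above the mean of all tested compounds plus 3 SD, cut at about 5.5% in these data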;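 further: 100% = response to 3 µM Δ7-dafachronic acid high control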
ssDAF12 agonist – S. stercoralis DAF-12 nuclear receptor activators, primary screen, cell-based, luminescence, HEK293, GRIP1 co-expression, lit1-tk-luc. activation, % at 6.8 µM. AID 652126, 2013. Nuclear hormone receptor DAF-12 (Strongyloides stercoralis). 1% of 370,000 active. HEK293 ssDAF-12/GRIP1 lit1-tk-luc reporter; % of 3 µM dafachronic acid response;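 active means activation above the mean over all tested compounds plus 3 SD, cut at about 0.9% in these data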;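 further: 0% = DMSO-only wells and 100% = 3 µM delta7-dafachronic acid wells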
AHR activator – AHR activators, primary screen, cell-based, luminescence, luciferase reporter, human; activation, % at 5 µM; AHR-responsive luciferase reporter cells; 2.5% of 320,000 active; in the data active means activation above about 47%;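 further: 0% = vehicle wells and 100% = reference agonist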
Target sequence (P35869 whole entry, looked up): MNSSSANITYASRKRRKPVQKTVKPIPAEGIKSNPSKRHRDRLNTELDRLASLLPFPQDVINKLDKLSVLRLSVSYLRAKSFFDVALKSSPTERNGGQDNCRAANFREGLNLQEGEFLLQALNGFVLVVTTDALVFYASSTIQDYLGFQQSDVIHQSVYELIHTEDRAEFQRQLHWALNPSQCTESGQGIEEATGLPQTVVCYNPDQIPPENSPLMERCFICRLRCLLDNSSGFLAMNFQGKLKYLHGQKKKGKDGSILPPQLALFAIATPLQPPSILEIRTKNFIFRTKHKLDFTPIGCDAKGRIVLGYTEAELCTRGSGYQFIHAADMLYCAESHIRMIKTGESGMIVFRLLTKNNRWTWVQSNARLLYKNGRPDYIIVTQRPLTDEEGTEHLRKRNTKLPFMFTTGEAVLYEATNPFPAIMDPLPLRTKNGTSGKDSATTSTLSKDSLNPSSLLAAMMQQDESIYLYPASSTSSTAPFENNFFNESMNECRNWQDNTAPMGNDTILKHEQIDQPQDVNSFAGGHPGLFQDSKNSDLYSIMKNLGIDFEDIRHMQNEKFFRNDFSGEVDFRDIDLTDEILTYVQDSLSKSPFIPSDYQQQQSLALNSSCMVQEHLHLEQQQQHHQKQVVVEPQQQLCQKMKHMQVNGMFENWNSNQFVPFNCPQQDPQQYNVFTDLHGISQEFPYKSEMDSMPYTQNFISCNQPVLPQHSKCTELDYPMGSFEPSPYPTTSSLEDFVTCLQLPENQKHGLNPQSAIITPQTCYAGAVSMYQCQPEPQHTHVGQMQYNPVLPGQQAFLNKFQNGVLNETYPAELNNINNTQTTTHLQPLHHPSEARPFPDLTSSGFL
hgDAF-12 ag – H. glycines DAF-12 receptor agonists, primary screen, cell-based, luminescence, HEK293, GAL4 fusion, UAS-luciferase | HEK293 GAL4-hgDAF12 UAS-luciferase reporter, agonist luminescence; normalized to butyrate control | activation, % at 6.8 µM | 1.8% of 370,000 active | AID 687014, 2013;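 active means activation above a cutoff set at the mean of all screened compounds plus 3 SD, cut at about 10% in these data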;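 further: 0% = DMSO wells and 100% = sodium butyrate wells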
DAX1 inh-1 – DAX1 (NR0B1) inhibitors, primary screen, cell-based, HEK293, Gal4-DAX1, luciferase luminescence; Nuclear receptor subfamily 0 group B member 1 (Homo sapiens), P51843; HEK293 Gal4-DAX1 luciferase reporter; inhibition, % at 6.75 µM; 0.99% of 340,000 active; AID 504766, 2011;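 active means inhibition above the mean over all tested compounds plus 3 SD, cut at about 4.2% in these data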;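 further: 0% = DAX1-transfected cells with DMSO and 100% = empty-vector control cells with DMSO; inhibition shows as a rise in luminescence from relieved DAX1 repression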
DAX1 inh-2 – DAX1 (NR0B1) inhibitors on StAR promoter, primary screen, cell-based, luminescence, SF-1 (NR5A1), full-length DAX-1 | AID 652010, 2013 | inhibition, % at 6.8 µM | 1.1% of 370,000 active | HEK293T StAR-luciferase reporter, SF-1/DAX-1 repression relief;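 active means inhibition above the mean over all tested compounds plus 3 SD, cut at about 3.6% in these data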;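 further: 0% = DAX-1 cells with DMSO and 100% = cells lacking DAX-1 with DMSO; higher inhibition means more luminescence from relief of DAX-1 repression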
hgDAF12 conf – H. glycines DAF-12 receptor agonists, confirmation, cell-based, luminescence, HEK293, GAL4-LBD fusion; shares compounds with hgDAF-12 ag; HEK293 GAL4-hgDAF12 luciferase reporter, agonist mode; percent of butyrate response; activation, % at 6.8 µM; 80% of 3,300 active;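 active means mean activation over triplicate wells above the hit cutoff derived from the earlier primary screen, cut at about 11% in these data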;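 further: 0% = DMSO low control and 100% = 2 mM sodium butyrate high control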
LXRb DAF12 ctr – LXR agonists, Gal4 luciferase reporter, confirmation, counter-screen for hgDAF-12 agonist project, cell-based, luminescence, HEK293, H. glycines campaign; shares compounds with hgDAF-12 ag; 24 h; activation, % at 6.8 µM; 3,300 tested, under 10 active; AID 743051, 2013;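 active means mean activation of the triplicate above a set limit carried over from the primary screen, none filed active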
Numbers without * were called inactive; . = no result shown. The list is not random: actives were taken first. Their share in the collection is about 5.7%.

SMILES | hcDAF-12 act | ssDAF12 agonist | AHR activator | hgDAF-12 ag | DAX1 inh-1 | DAX1 inh-2 | hgDAF12 conf | LXRb DAF12 ctr
COc1ccc(C=NNC(=O)NN=Cc2ccc(OC)c(OC)c2)cc1OC | 3 | -1 | . | 13* | 5.0* | 1 | 9 | 0
Cc1occc1C(=O)O/N=C(\N)c1ccccc1 | 5 | 0 | 7 | 14* | . | 3 | 14* | 1
CN(C)c1ncnc2c1ncn2C1OC(CO)C(O)C1O (configuration not stated) | -1 | -2 | 42 | -6 | -3 | -2 | . | .
CN1CCN(c2ccc(NC(=O)c3ccc4c(c3)OCCO4)cc2)CC1 | 6.1* | 1 | 12 | 17* | 0 | 3 | 11* | 1
Cc1ccc(-c2nc(-c3cccnc3)no2)cc1 | 3 | 0 | -11 | 14* | 3 | 3 | 18* | 1
COCc1nnc(NC(=O)CCS(=O)(=O)c2ccccc2)s1 | -2 | -1 | 2 | 0 | 0 | 0 | . | .
COc1ccc(C2NN=C(c3ccc(C)cc3)S2)cc1OC (configuration not stated) | 3 | 0 | 28 | 18* | 4 | 3 | 18* | 1
COc1ccc(S(=O)(=O)Oc2ccc(C(=S)N3CCOCC3)cc2OC)cc1 | -1 | -2 | -1 | -3 | 1 | -1 | . | .
O=C(NC1CCCCC1)NC1CCN(S(=O)(=O)Cc2ccccc2)CC1 | -2 | -1 | 3 | 2 | 0 | 1 | . | .
C[C@H](CO)N1C[C@H](C)[C@@H](CN(C)CC2CC2)Oc2c(NS(=O)(=O)c3ccccc3)cccc2C1=O | -2 | -1 | 0 | 1 | 1 | 1 | . | .
Cc1ccc2nc(-c3cccc(Cl)c3)c(Cc3ccsc3)n2c1 | 2 | 1 | . | 16* | . | 2 | 8 | 0
Cc1cc(C(=O)NNC(=O)c2cccc(Cl)c2)no1 | 0 | -1 | 0 | 1 | . | 0 | . | .
Cc1ccc2c(Cl)c(C(=O)Nc3cccnc3)sc2c1 | 2 | -1 | 14 | 20* | 3 | 3 | 18* | 1
Cc1ccc(S(=O)(=O)CCC(=O)NCCc2ccc(Cl)cc2)cc1 | 0 | -1 | 0 | -2 | 0 | 0 | . | .
CC(=O)Oc1ccccc1-c1nc(/C=C/c2ccccc2)no1 | 6.3* | 0 | . | 17* | 2 | 3 | 18* | 1
O=C1c2ccccc2C(Nc2ccc(S(=O)(=O)N3CCCCCC3)cc2)N1Cc1ccco1 (configuration not stated) | -1 | -1 | -1 | 0 | 1 | 1 | . | .
Cc1nc2c(oc3ccccc32)c(=O)o1 | 6.1* | 0 | 18 | 14* | 2 | 1 | 9 | 0
Cc1ccc2nc(-c3ccc(NC(=O)CN4CCN(c5ccccn5)CC4)cc3)sc2c1 | 0 | -2 | 1 | 3 | . | 0 | . | .
Cc1cc(NC(=O)c2cccc(Oc3ccccc3)c2)n[nH]1 | 4 | 0 | 66* | 19* | 3 | 3.7* | 13* | 0
O=C(Nc1ccc2[nH]c(=S)sc2c1)c1ccccc1 | 1 | -1 | 19 | 14* | 1 | 3.7* | 12* | 1
Cc1ccc(Nc2nnc(SCC(=O)Nc3cccnc3Cl)s2)cc1C | 2 | -1 | 2 | 14* | -1 | 0 | 5 | 0
O=C(NNC(=O)c1cc2ccccc2o1)c1ccc(Cl)cc1 | -2 | -2 | 1 | 2 | 1 | 0 | . | .
NC(=O)c1ccc(SCC(=O)OCC(=O)NC2CCCCCCC2)c([N+](=O)[O-])c1 | 0 | -2 | 7 | 4 | 0 | 0 | . | .
CCOC(=O)c1cc([N+](=O)[O-])c([N+](=O)[O-])cc1NC(C)=O | 0 | -1 | 0 | -2 | 0 | -1 | . | .
Cc1ccc(C(=O)Nc2nnc(-c3ccco3)o2)cc1 | 5 | 0 | 9 | 14* | -2 | 3 | 10 | 0
SMILES | hcDAF-12 act | ssDAF12 agonist | AHR activator | hgDAF-12 ag | DAX1 inh-1 | DAX1 inh-2 | hgDAF12 conf | LXRb DAF12 ctr
O=C(NCc1ccccc1)C(=O)Nc1nc(C23CC4CC(CC(C4)C2)C3)cs1 | -2 | -1 | 11 | 0 | 0 | 1 | . | .
Cc1[nH]n(-c2ccccc2)c(=O)c1/C=N/c1nn[nH]n1 | 3 | -1 | 20 | -1 | . | 0 | . | .
S=C(c1ccc(N2CCOCC2)cc1)N1CCOCC1 | -1 | -1 | -5 | -2 | 0 | 0 | . | .
O=C(N/N=C/c1ccccc1)c1[nH]ncc1Br | 2 | 0 | 7 | 15* | 4.2* | 2 | 14* | 0
Cc1ccc(F)cc1-c1nc(NCC2CC2)nc2ccsc12 | 2 | -1 | . | -2 | . | -1 | . | .
O=C(Nc1cccc(C(=O)O)c1)Nc1ccccc1Cl | 3 | 0 | -11 | 18* | -8 | 2 | 9 | 1
COc1ccc2occ(C(=O)c3cccs3)c2c1 | 4 | -1 | 7 | 15* | 2 | 1 | 13* | 0
COc1ccc(-c2cc(=O)c3ccccc3[nH]2)cc1 | 0 | -1 | 38 | 1 | 3 | 1 | . | .
O=C(NCC1CCCO1)c1cc(-c2ccccc2F)no1 (configuration not stated) | 5.6* | 0 | 7 | 20* | 2 | 1 | 33* | 0
CCOC(=O)c1ccc(N2Cc3ccccc3C2=NC(=O)c2cccs2)cc1 | -1 | -1 | . | 1 | 0 | 2 | . | .
CCc1ccc(-c2cc(C(=O)N/N=C/c3ccco3)[nH]n2)cc1 | 4 | 0 | 42 | 14* | 1 | 2 | 3 | 0
N/C(=N\OC(=O)c1ccc(Br)o1)c1cccnc1 | 1 | -2 | 53* | 14* | 1 | 2 | 7 | 0
Cc1ccc(-c2nc3ccc(Cl)cc3n2OC(C)C(=O)O)cc1 (configuration not stated) | 4 | 0 | 6 | 23* | 2 | 3 | 13* | 1
N#CC(c1ccccc1)c1cccc(Cl)n1 (configuration not stated) | -2 | -2 | 1 | -1 | . | -1 | . | .
Oc1c(C=Nc2ccccc2)sc2ccccc12 | 3 | 0 | 6 | 9 | 3 | 1 | . | .
